Most compounds without a hit are left out; they make up all but 15% or so of the library.
ELG1 repair inh: qHTS screen for small molecules that inhibit ELG1-dependent DNA repair in human embryonic kidney (HEK293T) cells expressing luciferase-tagged ELG1; HEK293T ELG1-luciferase reporter, luminescence, 16 h; DNA damage induced by 5-fluorouridine; Potency, µM (series often up to 46.1 µM), without a hit: top-dose activity change, negative = inhibition, actives largely listed as inhibitors; actives 2.3% (n = 330,000); AID 504467, 2011; also: nearly all actives have a fitted effect of over 55% in size
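Reporter activity after DNA damage by 5-fluorouridine is monitored. Compound-treated cells incubate 16 hr at 37 °C, then ONE-Glo is added for 30 min before luminescence reading.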
TDP1 cell noCPT: qHTS for Inhibitors of human tyrosyl-DNA phosphodiesterase 1 (TDP1): qHTS in cells in absence of CPT | DT40 Tdp1-/- hTDP1 cells, no CPT, ATP luminescence, 48 h | Potency, µM (series often up to 46.2 µM), for the others: top-dose activity change, negative = growth inhibition, most hits filed as inhibitors | actives 15% (n = 420,000) | AID 686978, 2013; also: nearly all actives have a fitted effect of over 55% in size
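Camptothecin absent (DMSO only). Human TDP1-complemented DT40 knockout cells, 400 cells/well, 37 °C for minimum 48 hr; ATP measured via CellTiter-Glo, 30 min dark incubation, luminescence.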
12-LOX inh: Primary qHTS assay for inhibitors of human arachidonate 12S-lipoxygenase (ALOX12): Round 2; purified 12hLO, xylenol orange hydroperoxide absorbance; Potency, µM (series often up to 108 µM), for inactives: top-dose activity change, negative = inhibition, most hits filed as inhibitors; actives 1.1% (n = 580,000)
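Purified human 12hLO (150 nM final) in 25 mM Hepes, 0.01% Triton X-100, pH 7.0 was preincubated 15 min at room temperature with compound. Then 40 uM arachidonic acid was added, 30 min. Hydroperoxide was read by Fe-XO absorbance ratio 573/405 nm.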
VP16 counter: VP16 counterscreen qHTS for inhibitors of ROR gamma transcriptional activity | Potency, µM (series often up to 53.6 µM), inactives show at the highest dose activity, negative = inhibition, most hits filed as inhibitors | Drosophila S2 Gal4-VP16 UAS-luciferase, luminescence, 20 h | actives 3.5% (n = 310,000);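 also: Gal4-VP16 expression switched on by copper sulfate through the metallothionein promoter; nearly all actives have a fitted effect of over 50% in size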
TDP1 cell CPT: qHTS for Inhibitors of human tyrosyl-DNA phosphodiesterase 1 (TDP1): qHTS in cells in presence of CPT | actives 12% (n = 420,000) | Potency, µM (top dose mostly 46.2 µM), without a hit: at the highest dose activity change, negative = growth inhibition, hits mostly inhibitors | chicken DT40 Tdp1-/-;hTDP1 cells + 20 nM CPT, ATP luminescence, 48 h | AID 686979, 2013; also: nearly all actives have a fitted effect of over 55% in size
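Chicken DT40 Tdp1-/- cells stably complemented with human TDP1 were seeded at 400 cells/well in medium containing 20 nM camptothecin, exposed to pin-transferred compounds, and grown at 37 °C for at least 48 hr. Viability was read as ATP luminescence.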
RORg inh: qHTS for inhibitors of ROR gamma transcriptional activity. Nuclear receptor ROR-gamma (Mus musculus), P51450. Drosophila S2 Gal4-RORgamma UAS-luciferase reporter, 20 h. Potency, µM (top dose mostly 53.6 µM), for inactives: top-dose activity change, negative = inhibition, hits mostly inhibitors. actives 5.4% (n = 310,000). AID 2551, 2010; also: nearly all actives have a fitted effect of over 60% in size
Target sequence (P51450 whole entry, looked up, the tested form may be a part): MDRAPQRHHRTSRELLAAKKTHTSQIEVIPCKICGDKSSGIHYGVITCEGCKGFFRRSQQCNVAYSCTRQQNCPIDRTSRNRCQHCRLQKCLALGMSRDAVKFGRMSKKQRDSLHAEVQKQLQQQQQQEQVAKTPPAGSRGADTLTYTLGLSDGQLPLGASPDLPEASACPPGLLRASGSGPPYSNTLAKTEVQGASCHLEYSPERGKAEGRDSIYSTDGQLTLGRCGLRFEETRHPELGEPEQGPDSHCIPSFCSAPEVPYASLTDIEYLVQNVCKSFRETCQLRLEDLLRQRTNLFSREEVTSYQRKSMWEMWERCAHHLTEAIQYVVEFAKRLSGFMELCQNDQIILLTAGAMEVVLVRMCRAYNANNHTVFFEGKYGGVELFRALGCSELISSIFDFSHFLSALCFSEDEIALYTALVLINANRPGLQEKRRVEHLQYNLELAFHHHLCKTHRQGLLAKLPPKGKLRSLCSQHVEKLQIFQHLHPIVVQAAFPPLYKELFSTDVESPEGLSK
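Schneider cells (Drosophila), stable Gal4 DBD–ROR gamma + UAS-luc; 1 hr cmpd preincubation; Cu2+ induction 700 uM final; 20 hr ambient; luminescence.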
* = called active by the depositor; ? = inconclusive; . = not tested or not shown; [ ] = another dose, or the depositor's remark. Calls follow the shape of the dose curve; as a rule, active = well fitted curve in the direction sought with a large enough effect; inconclusive = small, poorly fitted or top-dose-only effect, or another doubt; inactive = no such curve, though single readings can be large; an effect the other way counts as inactive or inconclusive. % is scaled to controls: 0 for no effect and ±100 for the full control effect; potency is read from the fitted curve at half-maximal effect.

SMILES	ELG1 repair inh	TDP1 cell noCPT	12-LOX inh	VP16 counter	TDP1 cell CPT	RORg inh
O=C(CSc1nc2ccccc2s1)N1c2ccccc2Sc2ccc(C(F)(F)F)cc21	-6%	15µM*	5%	-1%	?	1%
Cc1ccc(N(C(=O)CNC(=O)c2ccccc2)C2(C(=O)NC3CCCC3)CCCCC2)cc1	.	.	10%	.	.	.
Cc1ccc(/C=C/C(=O)O)c(C)c1	.	.	12%	.	.	.
N#C/C(=C\c1ccco1)C(=O)NC1CCCC1	.	.	40µM*	.	.	.
O=C(Cn1c(=O)oc2cc(S(=O)(=O)N3CCCC3)ccc21)NCc1ccc(Cl)cc1	.	21µM*	?	.	16µM*	.
COC(=O)c1c(NC(=O)/C=C/C(=O)O)sc(C)c1-c1ccc(C)c(C)c1	-6%	?	-25%	-5%	?	4.5µM*
Cc1ccc(-c2noc(CCC(=O)NCCCN3CCN(c4ccc(F)cc4)CC3)n2)cc1	?	7.3µM*	0%	?	6.5µM*	-7%
Cc1cccc(-c2noc(-c3ccc(N4CCOCC4)c([N+](=O)[O-])c3)n2)c1	.	18µM*	0%	.	?	.
O=c1ccn([C@@H]2O[C@H](CNCc3c(OCc4ccccc4F)ccc4ccccc34)[C@@H](O)[C@H]2O)c(=O)[nH]1	.	?	-3%	.	16µM*	.
CSCC[C@H](NC(=O)OC(C)(C)C)c1nnc(SCC=C(C)C)o1	-15%	-13%	-3%	-20%	-26%	11µM*
Nc1cc2c(cc1Cl)-c1ccc([N+](=O)[O-])cc1C2=NO	.	7.3µM*	8%	.	8.2µM*	.
Cc1cc(C)c2cccc(NC(=O)C(C)N3C(=O)c4ccccc4C3=O)c2n1 (stereo not drawn)	.	.	32%	.	.	.
Cc1cccc(N2C(=N)SCC2=O)c1C	4%	3%	0%	2%	-22%	-8%
COc1cc2c(cc1[N+](=O)[O-])-c1ccc([N+](=O)[O-])cc1C2=NO	.	15µM*	-11%	.	26µM*	.
O=C1COc2ccc(-c3cc(-c4ccc(Cl)cc4)c4c(n3)-c3ccccc3OC4)cc2N1	.	2.3µM*	-24%	.	1µM*	.
Cc1cc(C(=O)c2ccccc2)c(NC(=O)CCl)s1	-28%	23µM*	-2%	-99%	9.2µM*	-12%[10 µM]
CC(C)(C(=O)N1CCc2[nH]nc(-c3ccc(F)c(F)c3)c2C1)n1cccc1	.	.	59%	.	.	.
Cc1ccc(CN(C)C(=O)Cn2c(Cl)nc3c2c(=O)n(C)c(=O)n3C)cc1	.	.	11%	.	.	.
CCCN(CCC)c1nc(C#N)nc(N(CCC)CCC)n1	-20%	?	1%	3%	?	-11%
O=C(NCC(O)c1ccccc1C(F)(F)F)c1cccnc1 (stereo not drawn)	.	.	16%	.	.	.
O=C(NCCc1ccc(O)cc1)c1ccc(Cl)cc1	?	-19%	406%	?	-27%	1.6µM*
CN1CCCCC12Cc1ccccc1CN([S+](=O)([O-])c1ccccc1)C2 (stereo not drawn)	.	.	4%[6.33 µM]	.	.	.
COc1cccc(S(=O)(=O)N2CCC(n3cnnc3C(C)C)CC2)c1	.	.	21%	.	.	.

High-throughput results from PubChem BioAssay.
